Potency and affinity values are given separately.
Legend:
Klebsiella pneumoniae = conditions: Concentration 20 uM; ASSAY_TEST Inhibition of Bacterial Growth; detection method Absorption (OD600); MEDIA CAMHB; plate type 384well; NBS; CORNING #3640; time 18 hr
Candida albicans = conditions: 20 µM
Cryptococcus neoformans = conditions: Concentration 20 uM; ASSAY_TEST Inhibition of Fungal Growth; detection method Resazurin; Absorption (OD600-OD570); plate type 384well; NBS; CORNING #3640

Row | SMILES | Inhibition (Klebsiella pneumoniae) [%] | Inhibition (Candida albicans) [%] | Inhibition (Cryptococcus neoformans) [%]
1 | Cl.c1ccc(Oc2ccc(-c3cc(N4CCNCC4)[nH]n3)cc2)cc1 | -6.32 | 2.61 | -9.84
2 | Cc1[nH]c2cc(F)cc(F)c2c(=O)c1-c1ccc(Oc2ccc(OC(F)(F)F)cc2)cc1 | 5.11 | 3.94 | -10.28
3 | COc1cc(OC)cc(C(=O)NCC2Cc3cc(Cl)cc(-c4ccncc4)c3O2)c1 (stereo not given) | 8.14 | 4.34 | -5.78
4 | O=C(NCc1ccoc1)N1CCN(Cc2ccc3c(c2)OCO3)CC1 | 7.21 | 2.46 | 10.58
5 | Cl.Cl.Cl.NS(=O)(=O)c1cncc(-c2ccc3nccc(-c4cn[nH]c4)c3n2)c1 | -1.63 | 3.16 | -2.89
6 | COc1cc(Br)cc2cc(C(=O)Nc3cccc(C(F)(F)F)c3)c(=O)oc12 | 7.93 | 3.09 | -6.76
7 | O=C(C1CCCCC1)N1CC(=O)N2CCc3ccccc3C2C1 (stereo not given) [PRAZIQUANTEL] | 12.46 | 4.53 | -6.4
8 | CNC(=O)C1Cc2ccccc2N1C(=O)Cc1ccc(F)cc1 (stereo not given) | 8.26 | 3.31 | -12.98
9 | Cc1cc(C)n(-c2ccc(NC(=O)C3CCN(Cc4cnc(C)s4)CC3)cc2)n1 | 8.14 | 2.85 | -6.76
10 | COc1cccc(-c2cc3c(Nc4cccnc4)nccc3[nH]2)c1 | 4.5 | 3.5 | -6.63
11 | CC(C(=O)Nc1ccc2oc(-c3ccncc3)nc2c1)c1ccccc1 (stereo not given) | 10.68 | 3.28 | -12.41
12 | CC(C)c1ncc(-c2ccncc2)c([C@H]2CC[C@H](CNC(=O)c3cccnc3)CC2)n1 | 18.24 | 1.5 | -3.68
13 | C[C@]1(O)C[C@@H](c2nc(-c3ccc4ccc(-c5ccccc5)nc4c3)c3c(N)nccn32)C1 [LINSITINIB] | 12.51 | 8.51 | -8.41
14 | O=C(Nc1ccccc1-c1nc2c(C(=O)O)cccc2o1)c1ccccc1 | 1.94 | 5.59 | -2.58
15 | O=C(NCc1nnc2n1CCCCC2)c1ccc(-c2ccc(F)cc2)o1 | 6.05 | 3.81 | 6.1
16 | O=C1[C@@H](Oc2ccccc2)[C@@H](c2ccc(Cl)cc2)N1CCn1cnc2c(NCc3ccccc3)ncnc21 | 2.13 | 33.5 | -6.99
17 | c1cc(C2=NCCN2)cc(-c2cc(-c3ccc(C4=NCCN4)cc3)no2)c1 | 11.59 | 2.32 | -10.15
18 | COc1cc(C2=NCCN2)ccc1-n1cc(-c2cccc(C3=NCCN3)c2)nn1.O=CO.O=CO | 8.01 | 2.32 | 7.56
19 | CN1CCN(c2nccc3[nH]c(-c4cccc(F)c4)cc23)CC1 | 12.23 | 5.85 | 5.1
20 | O=C(C1CCN(c2cc(-n3cccc3)ncn2)CC1)N1CCc2ccccc2C1 | -8.74 | 10 | 3.06
21 | Cc1ccc2nc(C)c(-c3ccn(Cc4ccccc4)n3)n2c1 | 14.88 | 3.75 | -8.36
22 | Nc1ncnc2[nH]nc(Cc3cccc4ccccc34)c12 | 12.26 | 3.76 | -8.72
23 | CC(C)n1ncc2c(C(=O)NCC(c3cccs3)N3CCOCC3)cc(-c3ccccc3)nc21 (stereo not given) | 8.44 | 4.59 | -15.65
24 | CNC(=O)c1nn(C)c2c1C(C)(C)Cc1cnc(Nc3ccc(N4CCN(C)CC4)cc3)nc1-2 [MILCICLIB] | -10.97 | 4.83 | -4.76
25 | CC1=NN(c2nc3ccccc3s2)C(=O)C1Cc1cccc2ccccc12 (stereo not given) | 10.99 | 19.6 | -5.86
26 | Brc1c(-c2ccc3c(c2)OCO3)nc2ncccn12 | 12.72 | 3.56 | -13.08
27 | O=C(C1CCN(c2nnnn2-c2ccccc2)CC1)N1CCc2ccccc2C1 | 12.73 | 2.89 | -8.99
28 | COc1cccc(NC(=O)c2c(NC(=O)c3cccnc3)sc3c2CCC3)c1 | 13.46 | 9.13 | -5.87
29 | O=C(NC1=NCCS1)c1sc2cc(F)ccc2c1Cl | 1.67 | 8.69 | -16.39
30 | Cc1ccc(Oc2ccc(NC(=O)CNc3ccccc3N3CCCC3=O)cc2)cc1 | 9.79 | 2.74 | -10.82
